Screening results deposited in PubChem by National Center for Advancing Translational Sciences (NCATS).
A selection: hits, their analogues and other compounds. The true share with any hit is near 19%.
KB-3-1 tox – KB-3-1 parental cell cytotoxicity. 400,000 compounds, 1.4% hits. Potency, µM (highest dose often 46.1 µM), hits mostly cytotoxic. KB-3-1 viability, CellTiter-Glo ATP luminescence, 72 h; note: nearly all actives have a fitted effect of over 60% in size
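Parental KB-3-1 adenocarcinoma cells in phenol-red-free DMEM with 10% FBS were pin-treated with compounds at several concentrations, incubated 72 h at 37 °C, and viability read by CellTiter-Glo luminescence; concentration-effect curves were fitted after normalization.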
DT40 TDP1 no CPT – qHTS for Inhibitors of human tyrosyl-DNA phosphodiesterase 1 (TDP1): qHTS in cells in absence of CPT. DT40 Tdp1-/- hTDP1 cells, no CPT, ATP luminescence, 48 h. Potency, µM (titrated, usually from 46.2 µM), actives largely listed as inhibitors. 420,000 compounds, 15% hits. AID 686978, 2013; note: nearly all actives have a fitted effect of over 55% in size
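DT40 Tdp1-/-;hTDP1 cells, no CPT (DMSO vehicle only), 400 cells/well; compounds pin-transferred; ≥48 hr, 37 °C; CellTiter-Glo 30 min RT dark, luminescence read.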
KB-V1 cytotox – KB-V1 MDR subline cytotoxicity. KB-V1 MDR cells viability, CellTiter-Glo, 72 h. Potency, µM (top dose mostly 46.1 µM), hits mostly cytotoxic. 400,000 compounds, 3.4% hits. AID 1347076; note: nearly all actives have a fitted effect of over 60% in size
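Cytotoxicity toward P-gp-expressing KB-V1 cells was determined as loss of CellTiter-Glo luminescence after 72 h at 37 degrees C. Compounds were tested in quantitative HTS format across a concentration range, with curves fitted to normalized data.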
HT1080-NT tox – kills 2HG-producing HT-1080-NT fibrosarcoma cells. 360,000 compounds, 1.6% hits. HT-1080-NT fibrosarcoma viability, CellTiter-Glo ATP luminescence, 48 h. AID 686970. Potency, µM (highest dose often 46.1 µM), usual class: cytotoxic;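 note: NT is the 2HG producing partner of a matched IDH1 knockdown line; nearly all actives have a fitted effect of over 55% in size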
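Fibrosarcoma NT cells, 750 per well in 5% FBS RPMI, were exposed to compound for 48 hours. Viability: CellTiter-Glo luminescence.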
HT1080 IDH1KD tx – HT-1080 IDH1 knockdown cell toxicity (counter line). 360,000 compounds, 2% hits. HT-1080 IDH1 knockdown viability, ATP luminescence, 48 h. AID 686971. Potency, µM (series often up to 46.1 µM), most hits filed as cytotoxic
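After a 2 h attachment period, IDH1KD HT-1080 cells took pin-transferred compound for 48 h at 37 °C; ATP-based luminescence after 10 min room-temperature reagent incubation reported viability.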
DT40 TDP1 CPT – growth inhibition of DT40 Tdp1-/-;hTDP1 cells with camptothecin (screen for TDP1 inhibitors). chicken DT40 Tdp1-/-;hTDP1 cells + 20 nM CPT, ATP luminescence, 48 h. Potency, µM (titrated, usually from 46.2 µM), most hits filed as inhibitors. 420,000 compounds, 12% hits; note: nearly all actives have a fitted effect of over 55% in size
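Cell growth measured by CellTiter-Glo luminescence after a minimum 48 h, 37 C compound exposure with 20 nM CPT in Tdp1-knockout DT40 cells stably expressing hTDP1, seeded 400/well; qHTS titration format.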
Of the large screens only hits and unclear results are named; the others gave an inactive call. Calls come from the whole dose curve; as a rule, active = well fitted curve in the direction sought with a large enough effect; inconclusive = small, poorly fitted or top-dose-only effect, or another doubt; inactive = no such curve, though single readings can be large; an effect the other way counts as inactive or inconclusive.

O=C(N/N=C/c1ccccc1)c1[nH]c2ccc(Br)cc2c1-c1ccccc1	KB-3-1 tox 0.73µM, DT40 TDP1 no CPT 1.2µM, KB-V1 cytotox 0.82µM, HT1080-NT tox 0.46µM, HT1080 IDH1KD tx 0.73µM, DT40 TDP1 CPT 1.2µM
CCCc1cc(C(=O)Nc2ccc(C(=O)c3ccc(C)cc3)cc2)n(C)n1	DT40 TDP1 no CPT inconclusive, HT1080 IDH1KD tx inconclusive, DT40 TDP1 CPT 15µM
CCC(=O)Oc1ccc(/C=C(\C#N)c2nc3ccccc3[nH]2)cc1OC	DT40 TDP1 no CPT inconclusive, DT40 TDP1 CPT inconclusive (no result: HT1080-NT tox, HT1080 IDH1KD tx)
CC[N+](C)(C)c1ccc(/C=C/c2ccnc3ccccc23)cc1	KB-3-1 tox inconclusive, DT40 TDP1 no CPT 0.112µM, KB-V1 cytotox inconclusive, DT40 TDP1 CPT 0.0794µM (no result: HT1080-NT tox, HT1080 IDH1KD tx)
CCN(CC)c1ccc(NC(=O)c2ccco2)c(C)c1	DT40 TDP1 no CPT inconclusive, DT40 TDP1 CPT inconclusive
CCOc1ccccc1NC(=O)N1CCc2c(sc(C)c2CC)C1c1ccccc1 (stereo unspecified)	DT40 TDP1 no CPT 15µM, KB-V1 cytotox inconclusive, DT40 TDP1 CPT inconclusive (no result: HT1080-NT tox, HT1080 IDH1KD tx)
Cc1ccc2c(c1)N(CC(=O)OC(CC(C)C)C(=O)NC1CCCC1)C(=O)CO2 (stereo unspecified)	DT40 TDP1 no CPT inconclusive, KB-V1 cytotox 3.7µM, DT40 TDP1 CPT inconclusive
COCCN1C(=O)c2[nH]nc(-c3c(C)cc(C)cc3O)c2C1c1cccc(O)c1 (stereo unspecified)	DT40 TDP1 no CPT inconclusive, DT40 TDP1 CPT inconclusive (no result: HT1080-NT tox, HT1080 IDH1KD tx)
CCN(CC)C(=S)SCC(=O)c1ccccc1	DT40 TDP1 no CPT inconclusive, DT40 TDP1 CPT inconclusive
CC(C)CN(C(=O)COC(=O)C12CC3CC(CC(C3)C1)C2)c1c(N)n(Cc2ccccc2)c(=O)[nH]c1=O	KB-3-1 tox inconclusive, DT40 TDP1 no CPT 10.3µM, HT1080-NT tox inconclusive, HT1080 IDH1KD tx inconclusive, DT40 TDP1 CPT inconclusive
CC(=O)NC1=C(NC2CCS(=O)(=O)C2)C(=O)c2ccccc2C1=O (stereo unspecified)	KB-3-1 tox inconclusive, DT40 TDP1 no CPT 12µM, DT40 TDP1 CPT 10µM
N#CC(C#N)=C1C=C2C=C(N3CCCCC3)CCC2CC1 (stereo unspecified)	DT40 TDP1 no CPT 20.6µM, KB-V1 cytotox inconclusive, DT40 TDP1 CPT 25.9µM
O=C(Nc1ccc2c(c1)OCCO2)C(c1ccccc1)n1c(=O)c(-c2cc3ccccc3[nH]2)nc2ccccc21 (stereo unspecified)	DT40 TDP1 no CPT inconclusive, HT1080 IDH1KD tx inconclusive, DT40 TDP1 CPT inconclusive
CC[C@]12c3[nH]c4ccc(Cl)cc4c3CCN1C(=O)[C@@H](CC(=O)NCC13CC4CC(CC(C4)C1)C3)C[C@@H]2C(=O)N1CCN(C(=O)C2CC2)CC1	KB-3-1 tox inconclusive, DT40 TDP1 no CPT 3.3µM, HT1080-NT tox 16µM, HT1080 IDH1KD tx 23µM, DT40 TDP1 CPT 8.2µM
Cc1ccc2[nH]c(O)c(N=NC(=O)C3CC3c3ccccc3)c2c1Br (stereo unspecified)	DT40 TDP1 no CPT 23.1µM, KB-V1 cytotox inconclusive, DT40 TDP1 CPT 20.6µM
COc1cc(C=C(c2nc3ccccc3s2)c2nc3ccccc3s2)ccc1O	HT1080-NT tox inconclusive, HT1080 IDH1KD tx inconclusive
O=C(NN=C1CCCC1)c1[nH]c2ccc(Br)cc2c1-c1ccccc1	DT40 TDP1 no CPT inconclusive, HT1080-NT tox 8.2µM, HT1080 IDH1KD tx 5.8µM, DT40 TDP1 CPT inconclusive
COc1cccc(CC(NC(C)=O)C(=O)NC2CCN(C(=O)C3CC3)CC2)c1OC (stereo unspecified)	none
CCCCN1C(Nc2ccccc2)=NC[C@@H]1C	none
COc1cccc(CNC(=O)CSC2=Nc3ccccc3N=C(c3ccc(F)cc3)C2)c1	DT40 TDP1 no CPT inconclusive, DT40 TDP1 CPT 21µM (no result: HT1080-NT tox, HT1080 IDH1KD tx)
CCCN(CCC)C(=O)c1ccccc1C(=O)N(CCC)CCC	DT40 TDP1 no CPT inconclusive, KB-V1 cytotox 8.2µM, DT40 TDP1 CPT inconclusive
CCN1CCN(C2=C(Cl)C(=O)N(Cc3ccccc3)C2=O)CC1	KB-3-1 tox inconclusive, DT40 TDP1 no CPT inconclusive, DT40 TDP1 CPT 23.1µM
CN(CCc1ccccn1)Cc1ccc(Cl)c(Cl)c1	none
Cc1ccc(NC(=O)c2sc3nc(N4CCOCC4)c4c(c3c2N)CCCC4)cc1	DT40 TDP1 no CPT inconclusive
Cn1nnnc1SCCNCc1ccc(Cl)cc1	none
